The results in this text go back to PubChem BioAssay (NCATS).

Assay [1] in a line: Primary qHTS for inhibitors of nuclear receptor binding SET domain protein 2 (NSD2) in an RCH-ACV wild type WT cells (2C) (AID 1645877; further: nearly all actives have a fitted effect of over 70% in size; further: potency means the concentration at half of the fitted maximal effect). (In general: Quantitative high-throughput screening tests each substance at several concentrations.)
The target of assay [2] is Glutathione peroxidase 1 (Homo sapiens) (UniProt P07203). Nature of the assay: Primary qHTS Assay for Inhibitors of Recombinant Selenoprotein Glutathione Peroxidase 1 (GPX1) (AID 1845191). Further: nearly all actives have a fitted effect of over 65% in size. On activity, negative = inhibition: on the % scale 0 is the no-effect control and ±100 the full control effect. The method, boiled down:
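NADPH consumption tracked by fluorescence at 340/450 nm between t=0 and t=15 min, room temperature. Final mix: 10 nM GPX1, 100 nM glutathione reductase, 1 mM GSH, 0.5 mM NADPH, 0.5 mM cumene hydroperoxide, 0.01% BSA; 30 min compound–enzyme preincubation.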

Assay [3] has as its target Phospholipid hydroperoxide glutathione peroxidase GPX4 (Homo sapiens) (UniProt P36969). Nature of the assay: Primary qHTS Assay for Inhibitors of Recombinant Selenoprotein Glutathione Peroxidase 4 (GPX4) (AID 1845192). Further: nearly all actives have a fitted effect of over 65% in size. On activity change, negative = inhibition: on the % scale 0 is the no-effect control and ±100 the full control effect. The method, boiled down: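 NADPH consumption followed by fluorescence at 340/450 nm, t=0 and after 15 min at room temperature. Reaction started with cumene hydroperoxide (0.5 mM final) after 30 min compound–GPX4 preincubation; final 200 nM GPX4, 100 nM GR, 1 mM GSH, 0.5 mM NADPH.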

The target in assay [4] is Luciferin 4-monooxygenase (Photinus pyralis) (UniProt P08659). Nature of the assay: Primary firefly luciferase (FLuc) qHTS assay for identification of artifact compounds. (AID 1845220). Further: nearly all actives have a fitted effect of over 60% in size.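 On activity change, negative = inhibition: plate controls were DMSO vehicle for no effect and no enzyme for full effect.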 The method, boiled down:
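Compounds sat 15 min at room temperature with 10 uM luciferin and 10 uM ATP (pH 7.6 Tris acetate). Firefly luciferase (10 nM final) was then added, and luminescence was read 5 min later. Data normalized to no-enzyme and DMSO controls were Hill-fitted.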

Assay [5] can be described thus: Primary fluorescence-based thiol-reactive (MSTI) qHTS assay for identification of artifact compounds. (AID 1845221).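 Further: thiol-reactive compounds lower the probe fluorescence signal; nearly all actives have a fitted effect of over 65% in size.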 The method, boiled down: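 One-hour, room-temperature, dark incubation of compound with 4 uM MSTI in PBS (pH 7.4, 2% DMSO) precedes a fluorescence read at 525 nm excitation, 598 nm emission; Hill-equation fitting yields concentration-response values.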

Assay [6] in a line: NCATS anti-infectives library activity on HEK293 viability as a counter-qHTS vs the C. elegans viability qHTS (AID 1745854).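 Further: HEK293 cells exposed to compounds for 24 hr before the viability read.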 Further: potency means the concentration at half of the fitted maximal effect. The method, boiled down: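 Counter-screen for cytotoxicity: HEK293, 24 hr, 37C, compounds up to 41.7 uM final (a dilution series, 1:5). Readout CellTiter-Glo luminescence, 10 min RT. Digitonin control, 83.3 uM final.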
Assay [7] relates to Nanoluciferase (engineered Oplophorus gracilirostris luciferase). Nature of the assay: Primary Nanoluciferase (NLuc) qHTS assay for identification of artifact compounds. (AID 1845222). Further: potency means the concentration at half of the fitted maximal effect.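 On activity, negative = inhibition: 0% = DMSO and -100% = no enzyme.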 The method, boiled down:
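Luminescence from secreted NLuc (filtered, 1:55-diluted S16 cell medium) read 5 min after Nano-Glo substrate; compounds preincubated 15 min, RT. Hill fits of inhibition normalized to DMSO and no-enzyme.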

Assay [8] is described as follows: Primary redox qHTS assay for identification of artifact compounds. (AID 1845223).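 Further: 0% = DMSO and 100% = reference compound.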 Put shortly:
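Redox-cycling detection via DTT (250 uM final) oxidation coupled to Amplex Red (25 uM)/HRP (250 mU/mL) in HBSS. 15 min preincubation plus 30 min after DTT, room temperature. Ex/Em 525/598 nm; 4-parameter Hill fit against DMSO and 10 uM DA3003.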

Assay [9] addresses Catechol O-methyltransferase (Homo sapiens) (UniProt P21964). Description: Confirmatory Screen for Target Class Profiling of Small Molecule Inhibitors of Methyltransferases (AID 1745852; calls by dose curve; further: potency means the concentration at half of the fitted maximal effect; on activity change, negative = inhibition: on the % scale 0 is the no-effect control and ±100 the full control effect). The settings on record: MTase-Glo luminescence, SAH detection, recombinant enzyme; measured here: COMT max response; stronger effect = lower value.
Assay [10] deals with Guanidinoacetate N-methyltransferase (Homo sapiens) (UniProt Q14353). Described as above. The conditions noted are these: activity change, negative = inhibition: at 57.3 µM (top of the series) unless noted.
Assay [11] concerns the target Nicotinamide N-methyltransferase (Homo sapiens) (UniProt P40261). The description is as above. The settings on record: MTase-Glo luminescence, SAH detection, recombinant enzyme; measured here: NNMT max response; stronger effect = lower value.
Assay [12] concerns the target Phenylethanolamine N-methyltransferase (Homo sapiens) (UniProt P11086). The description is as above. The conditions noted are these: MTase-Glo luminescence, SAH detection, recombinant enzyme; measured here: PNMT max response; stronger effect = lower value.

SMILES strings stand for the structures. Records with an inconclusive call do not appear. The source made the active and inactive calls. Unless noted, the call rests on the fitted dose curve; in most records, active means well fitted curve in the direction sought with a large enough effect; inconclusive means small, poorly fitted or top-dose-only effect, or another doubt; inactive means no such curve, though single readings can be large; an effect the other way counts as inactive or inconclusive.

Phospholipid hydroperoxide glutathione peroxidase GPX4 (Homo sapiens), sequence (P36969 whole entry, looked up): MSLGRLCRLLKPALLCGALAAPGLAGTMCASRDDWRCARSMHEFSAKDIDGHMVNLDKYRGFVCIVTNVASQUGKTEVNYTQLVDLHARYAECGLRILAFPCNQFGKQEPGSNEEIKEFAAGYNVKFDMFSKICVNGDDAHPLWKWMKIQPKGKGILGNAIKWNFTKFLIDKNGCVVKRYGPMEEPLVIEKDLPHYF
Nicotinamide N-methyltransferase (Homo sapiens), sequence (P40261 whole entry, looked up): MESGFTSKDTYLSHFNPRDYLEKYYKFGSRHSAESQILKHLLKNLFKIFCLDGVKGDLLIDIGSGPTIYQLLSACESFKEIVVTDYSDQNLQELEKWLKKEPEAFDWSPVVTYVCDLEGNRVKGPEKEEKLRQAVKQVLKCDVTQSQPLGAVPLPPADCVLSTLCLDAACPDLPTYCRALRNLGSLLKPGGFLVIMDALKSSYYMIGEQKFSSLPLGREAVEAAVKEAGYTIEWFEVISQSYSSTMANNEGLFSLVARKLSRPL
Phenylethanolamine N-methyltransferase (Homo sapiens), sequence (P11086 whole entry, looked up): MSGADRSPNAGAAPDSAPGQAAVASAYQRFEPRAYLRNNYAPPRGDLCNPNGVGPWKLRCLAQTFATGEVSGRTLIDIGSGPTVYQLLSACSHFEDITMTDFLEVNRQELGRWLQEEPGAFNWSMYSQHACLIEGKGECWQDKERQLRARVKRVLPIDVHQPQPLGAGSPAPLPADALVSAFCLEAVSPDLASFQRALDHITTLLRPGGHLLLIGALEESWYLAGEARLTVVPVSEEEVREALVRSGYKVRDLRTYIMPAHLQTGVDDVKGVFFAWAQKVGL
Catechol O-methyltransferase (Homo sapiens), sequence (P21964 whole entry, looked up): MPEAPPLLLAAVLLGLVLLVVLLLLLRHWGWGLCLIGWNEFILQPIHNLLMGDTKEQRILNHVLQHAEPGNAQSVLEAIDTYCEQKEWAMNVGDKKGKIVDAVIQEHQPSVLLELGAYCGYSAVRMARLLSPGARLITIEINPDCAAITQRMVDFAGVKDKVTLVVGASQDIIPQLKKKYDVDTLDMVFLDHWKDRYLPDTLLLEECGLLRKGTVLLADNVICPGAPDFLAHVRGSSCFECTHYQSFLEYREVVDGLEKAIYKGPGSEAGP
Glutathione peroxidase 1 (Homo sapiens), sequence (P07203 whole entry, looked up): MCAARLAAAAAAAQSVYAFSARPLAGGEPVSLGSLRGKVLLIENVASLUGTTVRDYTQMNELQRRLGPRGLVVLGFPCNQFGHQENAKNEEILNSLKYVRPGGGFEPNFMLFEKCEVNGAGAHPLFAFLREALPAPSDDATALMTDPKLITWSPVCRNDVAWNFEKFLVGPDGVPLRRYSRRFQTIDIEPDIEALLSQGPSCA

In the case of `CC(C)C(CO)Nc1nc(Nc2ccc(C(=O)O)c(Cl)c2)c2ncn(C(C)C)c2n1` (stereo not given), the Potency result in assay [1], in assay [2], in [3], in assay [4] and in assay [5] was “inactive” in each case.
With `Cc1cc(OCc2nnc(SC3CCCC3)n2-c2cccnc2)ccc1-c1ccc(S(C)(=O)=O)cc1`, the Potency in assay [1] is 1.45 µM (active); in assay [6], 11.2 µM (active). Moreover, the Potency result in assay [2], in assay [3], in assay [4], in assay [5], in assay [7] and in [8] was “inactive” throughout.
With `CS(=O)(=O)c1ccc(-c2nnc(/C=C/c3nnc(-c4ccc(C#N)cc4)o3)n2-c2ccccc2Cl)nc1`, the Potency entry in [1], in assay [6], in assay [4], in [5] and in [8] was “inactive” in each case. In addition, in assay [7], the Potency is 12 µM (active).
As for `O=C(O)/C=C/c1ccc(-c2ccc(O)c(C34CC5CC(CC(C5)C3)C4)c2)cc1`, the Potency in assay [1] is 0.145 µM (active). Further, the activity in assay [9] is 0.235%; in assay [11], -84%; in [12], -0.0074%. The activity change, negative = inhibition in [10] was 1.42%. Moreover, the Potency entry in assay [4], in assay [5], in assay [7] and in assay [8] was “inactive” each time.
Take `CCO[C@@H]1OC(=O)C[C@@H]1NC(=O)[C@@H]1CCCN1C(=O)[C@@H](NC(=O)c1ccc(N)c(Cl)c1)C(C)(C)C`: the Potency result in assay [1], in [6], in assay [2], in [3], in assay [4] and in assay [5] was “inactive” each time. Besides, in assay [8], the Potency result was “inactive”.
Take `CN1CCc2nc(C(=O)N[C@@H]3C[C@@H](C(=O)N(C)C)CC[C@@H]3NC(=O)C(=O)Nc3ccc(Cl)cn3)sc2C1`: the Potency result in [1], in [6], in [2], in assay [3], in assay [4] and in assay [7] was “inactive” each time.
Consider `CC(C)C(NC(=O)c1ccc2ccccc2n1)C(=O)NC(CC(=O)O)C(=O)COc1c(F)cccc1F` (stereo not given), for which the Potency result in [1], in assay [6], in assay [2], in assay [3], in assay [4] and in assay [5] was “inactive” in each case.
For `COc1ccc(N2CCOCC2)c2sc(NC(=O)N3CCC(C)(O)CC3)nc12`, the Potency result in [1], in assay [2], in [3] and in [4] was “inactive” throughout.
Take `N#Cc1ccc(-c2cnc3[nH]cc(NC(=O)c4cccnc4)c3c2)cc1`: the Potency in [1] was 5.15 µM (active). The activity is 1.05% in assay [9], 2.51% in assay [11] and -6.92% in assay [12]. Moreover, the Potency entry in [10], in assay [3], in [4], in assay [7] and in assay [8] was “inactive” each time.
For `O=C(O)c1cc(I)ccc1NC(=O)[C@H](Cc1ccccc1)NCc1ccccc1`, the Potency result in [1], in [2], in assay [3], in [4] and in assay [5] was “inactive” each time.
In the case of `COc1cc2nc(N3CCC(N4CCCCC4)CC3)nc(NC3CCCCCC3)c2cc1OC`, the values for the Potency in assay [1] and in assay [10] were 2.3 µM (active) and 42.9 µM (active), respectively. Moreover, the activity in assay [9] was -39.3%; in assay [11], -54.7%; in [12], -35.6%. Further, the Potency result in assay [4], in assay [5], in assay [7] and in [8] was “inactive” throughout.
Consider `COc1cc2nc(N3CCCC3)nc(NCCCCCN3CCCC3)c2cc1OC`, for which the Potency in assay [1] is 5.15 µM (active). For the same molecule, the activity in [9] was -4.52%; in assay [11] it was -30.1%; in assay [12], -0.684%. In addition, in assay [10], the activity change, negative = inhibition turned out to be 0.888%. For the same molecule, the Potency result in assay [4], in [5], in assay [7] and in [8] was “inactive” throughout.
For the molecule `C[C@@H]1O[C@@H](O[C@H]2[C@H](O)[C@@H](O)[C@H](OC[C@H]3O[C@@H](OC(=O)[C@]45CCC(C)(C)C[C@H]4C4=CCC6[C@@]7(C)CC[C@H](O[C@@H]8OC[C@H](O)[C@H](O[C@@H]9O[C@H](CO)[C@@H](O)[C@H](O)[C@H]9O)[C@H]8O)[C@@](C)(CO)C7CC[C@@]6(C)[C@]4(C)CC5)[C@H](O)[C@@H](O)[C@@H]3O)O[C@@H]2CO)[C@H](O)[C@H](O)[C@H]1O` (stereo not given in full), the outcome in assay [1] was “inactive [at 9.23 µM]”. In addition, the activity, negative = inhibition in [2] was -7.31% [at 9.52 µM] (inactive). In addition, the activity change, negative = inhibition in assay [3] is -3.72% [at 9.73 µM] (inactive); in assay [4], 2.93% [at 11.6 µM] (inactive). For the same molecule, the activity change, negative = thiol reactive in assay [5] was 205% [at 11.5 µM] (inactive).
As to `CCCNc1ccc2ncc(-c3ccc4[nH]ncc4c3)n2n1`, the Potency is 0.0916 µM (active) in [1] and 8.57 µM (active) in [10]. Further, the activity is -53.8% in assay [9], -46% in [11] and -45.4% in assay [12]. In addition, the Potency result in assay [4], in assay [7] and in assay [8] was “inactive” throughout.
As for `CC1CC(O)/C=C/C(O)C(O)CC(=O)Cc2c(Cl)c(O)cc(O)c2C(=O)O1` (stereo not given), the Potency entry in assay [1], in [2], in assay [3] and in [4] was “inactive” throughout.
